Experimental data as given in PubChem BioAssay.
Calls of active or inactive are those of the source.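 How the source made its calls, unless noted: active means inhibition of the reporter signal at or above 50%; inactive means inhibition below 50%.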

What was measured:
[1] = inhibitors of TNFa-induced NFkB p65 translocation, primary screen, imaging, HUVEC, MLSMR starter and 10KST1 sets (AID 438;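 active means inhibition above 20% together with a positive visual image hit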;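 further: compound added about 3h40 before a 20 min TNFalpha stimulation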;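 on inhibition: signal is the nuclear over cytoplasmic p65 intensity ratio per well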); conditions: HUVEC TNFa-induced p65 nuclear translocation; cell count: measured here: nuclei count (cytotoxicity indicator), at 2.08 µM; inhibition: at 2 µM, stronger effect = higher value, 0% TNFa-plus-vehicle, 100% no-TNFa wells
[2] = inhibitors of mutant huntingtin aggregation, primary screen, imaging, exon1htt(103Q)mCFP cells, high-content imaging (AID 483;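 active means visual image review flags a hit and inhibition of aggregation exceeds 20%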;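 further: compound exposure lasted 3 days before fixation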;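 on nuclei count: percent of the per-plate median nuclei count of sample wells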); conditions: exon1htt(103Q)mCFP cell line, aggregate imaging, at 2 µM; inhibition of aggregation: stronger effect = higher value; nuclei count: measured here: cell count, toxicity
[3] = inhibitors of E-selectin induction by TNFa, primary screen, imaging, HUVEC, immunofluorescence, MLSMR starter and 10KST1 sets (AID 487;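 active means visually confirmed hit in the image check and inhibition above 20%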;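 on inhibition: signal is fraction of cell area covered by stained E-selectin grains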;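 on nuclei count: 100% = median nuclei count of all wells on the same plate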); conditions: HUVEC TNFalpha-induced E-selectin immunofluorescence imaging, at 2 µM; inhibition: stronger effect = higher value; nuclei count: measured here: cell number, toxicity
[4] = target: Voltage-gated potassium channel subunit beta-2 (Rattus norvegicus) (UniProt P62483); assay: KvBeta enzyme negative modulators, primary screen, biochemical, NADPH fluorescence (AID 622;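 active means fluorescence slope higher than the sample average by over 3 SD, cut at about -0.22 in these data, passing the limit was not always enough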;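 further: slope of raw intensity against log time taken from 70 to 1610 s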); conditions: recombinant KvBeta, 4-cyanobenzaldehyde reduction, at 10 µM, stronger effect = higher value
[5] = target: Voltage-gated potassium channel subunit beta-2 (Rattus norvegicus) (UniProt P62483); assay: KvBeta positive modulators, primary screen, biochemical, NADPH fluorescence (AID 623;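 active means NADPH fluorescence slope more negative than the mean of all samples by about 3 SD, 99.7% confidence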;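 further: fluorescence intensity change per second fitted from 20 to 320 s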); conditions: Recombinant KvBeta, NADPH fluorescence decrease slope, 10 min; at 10 µM; stronger effect = lower value
[6] = target: Alpha-2C adrenergic receptor (Homo sapiens) (UniProt P18825); assay: modulators of alpha2C/GIRK thallium flux, primary screen, cell-based, HEK293 alpha2C/GIRK1/2 (AID 624;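 active means fluorescence slope after compound addition differing from the mean of all screened samples at 99.7% confidence, in either direction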;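 further: slope of fluorescence ratio to pre-addition baseline per second over 15 to 24 s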); conditions: thallium flux BTC fluorescence, at 10 µM, actives lie on both sides
[7] = inhibitors of Sendai virus-induced IRF3 signaling, primary screen, TLR/RLR signaling modifier project, cell-based, Sendai virus stimulus, luciferase, 10K MLSCN set (AID 602276;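 active means inhibition at or above 50% at 10 µM; inactive means inhibition below 50%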;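 further: firefly luciferase from ISG56 promoter only with Renilla not read in this screen; 0% = Sendai virus plus DMSO and 100% = medium plus DMSO without virus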); conditions: HEK293 RL24 IRF3 luciferase reporter, at 10 µM, stronger effect = higher value
[8] = inhibitors of poly I:C-induced TLR3 signaling, primary screen, cell-based, poly I:C stimulus, luciferase, 10K MLSCN set (AID 602277); conditions: HEK293-TLR3 RL24 IRF3 luciferase reporter, at 10 µM, stronger effect = higher value

Chain of Alpha-2C adrenergic receptor (Homo sapiens) (P18825 whole entry, looked up): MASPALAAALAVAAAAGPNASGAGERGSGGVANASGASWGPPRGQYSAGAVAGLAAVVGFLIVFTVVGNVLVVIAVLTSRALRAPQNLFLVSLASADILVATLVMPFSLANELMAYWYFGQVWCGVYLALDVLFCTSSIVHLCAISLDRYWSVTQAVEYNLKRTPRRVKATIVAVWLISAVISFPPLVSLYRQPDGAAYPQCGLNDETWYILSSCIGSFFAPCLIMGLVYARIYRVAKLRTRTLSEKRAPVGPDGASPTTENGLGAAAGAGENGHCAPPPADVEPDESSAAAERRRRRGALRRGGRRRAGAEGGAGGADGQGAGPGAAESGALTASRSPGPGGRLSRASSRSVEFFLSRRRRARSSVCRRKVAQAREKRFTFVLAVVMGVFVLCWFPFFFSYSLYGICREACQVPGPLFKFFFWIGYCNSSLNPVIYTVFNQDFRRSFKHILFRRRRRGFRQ
Chain of Voltage-gated potassium channel subunit beta-2 (Rattus norvegicus) (P62483 whole entry, looked up): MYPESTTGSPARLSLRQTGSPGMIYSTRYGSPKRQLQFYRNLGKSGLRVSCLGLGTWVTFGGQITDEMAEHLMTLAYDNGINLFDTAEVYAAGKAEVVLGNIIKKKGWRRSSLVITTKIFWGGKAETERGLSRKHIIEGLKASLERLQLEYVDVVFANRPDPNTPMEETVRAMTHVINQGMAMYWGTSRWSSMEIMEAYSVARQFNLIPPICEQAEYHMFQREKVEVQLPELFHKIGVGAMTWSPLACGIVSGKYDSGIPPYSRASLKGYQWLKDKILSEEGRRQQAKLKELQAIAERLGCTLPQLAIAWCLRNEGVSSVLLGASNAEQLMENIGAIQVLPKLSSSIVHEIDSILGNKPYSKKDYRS

Compound | cell count [1] | inhibition [1] | inhibition of aggregation [2] | nuclei count [2] | inhibition [3] | nuclei count [3] | fluorescence slope [4] | NADPH fluorescence slope [5] | slope [6] | inhibition [7] | inhibition [8]
Cc1ccc(-c2cc(C(F)F)n3ncc(C(=O)N4CCN(c5ccccn5)CC4)c3n2)cc1 | 829 | -1.7% (inactive) | 9.3% (inactive) | 85.3% | -56.7% (inactive) | 120% | -0.514 (inactive) | -3e-05 (inactive) | 0.00598 (inactive) | 17.4% (inactive) | 42.8% (inactive)
C=CCNC(=O)c1ccc(Cl)cc1Cl | 344 | 1.6% (inactive) | -21.2% (inactive) | 87.7% | -31.6% (inactive) | 91.8% | -0.478 (inactive) | -4.6e-05 (inactive) | 0.00715 (inactive) | 0.0277% (inactive) | 23.8% (inactive)
O=C(O)c1ccc2noc(-c3ccccc3)c2c1 | 755 | -8.7% (inactive) | 16.9% (inactive) | 103% | -15% (inactive) | 123% | -0.378 (inactive) | -3.4e-05 (inactive) | 0.00344 (inactive) | -20.8% (inactive) | -49.6% (inactive)
CC(=O)c1cccc(NC(=O)NCc2ccccn2)c1 | 655 | -6.1% (inactive) | -1.1% (inactive) | 132% | -41.1% (inactive) | 119% | -0.424 (inactive) | -4.2e-05 (inactive) | 0.00223 (inactive) | -8.72% (inactive) | -125% (inactive)
COCCNC(=O)c1ccc(CS(=O)(=O)c2ccc(OC)cc2)o1 | 636 | 4.1% (inactive) | -4.8% (inactive) | 96.8% | 5.3% (inactive) | 124% | -0.583 (inactive) | -5.4e-05 (inactive) | 0.00675 (inactive) | 9.76% (inactive) | 25.7% (inactive)
COc1ccc(C)cc1NC(=O)c1nnn(Cc2cccc(F)c2)c1N | 610 | -0.2% (inactive) | 6.4% (inactive) | 100% | -31.3% (inactive) | 127% | -0.513 (inactive) | -2.7e-05 (inactive) | 0.00668 (inactive) | 40.9% (inactive) | 1.2% (inactive)
CC(C)CCN(C)C1CCN(S(=O)(=O)c2ccc(F)cc2)CC1 | 638 | 0.8% (inactive) | -2.4% (inactive) | 82.9% | -35.4% (inactive) | 121% | -0.543 (inactive) | 1.3e-05 (inactive) | 0.00577 (inactive) | 10.6% (inactive) | 40.9% (inactive)
O=C(CSc1ncn[nH]1)c1ccco1 | 746 | -13.5% (inactive) | -3.4% (inactive) | 112% | 13.2% (inactive) | 119% | -0.453 (inactive) | -9.5e-06 (inactive) | 0.00556 (inactive) | 18.7% (inactive) | 26.5% (inactive)
Cc1occc1C(=O)N1CCN(c2ncccn2)CC1 | 347 | -12.5% (inactive) | 5% (inactive) | 102% | -117% (inactive) | 101% | -0.356 (inactive) | 6.9e-06 (inactive) | 0.00583 (inactive) | -8.62% (inactive) | 4.37% (inactive)
CCCCOCCCNC(=O)COc1ccccc1 | 360 | -3.4% (inactive) | -12.1% (inactive) | 113% | -3.5% (inactive) | 114% | -0.398 (inactive) | -6.8e-05 (inactive) | 0.00485 (inactive) | 17.8% (inactive) | 29.4% (inactive)
CCOC(=O)c1c(COC(=O)c2ccco2)nc2ccccc2[n+]1[O-] | 570 | 8.9% (inactive) | 8.4% (inactive) | 107% | -31.9% (inactive) | 120% | -0.392 (inactive) | -4.6e-05 (inactive) | 0.00397 (inactive) | 17.9% (inactive) | 15.1% (inactive)
Cc1nnc(NC(=O)CSc2nnc(-c3ccc(S(=O)(=O)N4CCCC4)cc3)n2C)s1 | 575 | -16.3% (inactive) | 14.6% (inactive) | 85.9% | -21.6% (inactive) | 91.4% | -0.495 (inactive) | -2.2e-05 (inactive) | 0.00452 (inactive) | 17.1% (inactive) | 17.7% (inactive)
O=C(Nc1ccc2c(c1)nc1n2CCSC1)c1ccccc1 | 487 | -0.5% (inactive) | 13.7% (inactive) | 106% | -0.8% (inactive) | 119% | -0.444 (inactive) | -1.4e-05 (inactive) | 0.00391 (inactive) | -30.3% (inactive) | -80.3% (inactive)
Cc1ccc2nc(-c3ccc(S(=O)(=O)N4CCOCC4)cc3)cn2c1 | 591 | -9.3% (inactive) | -9.3% (inactive) | 96.7% | 7.4% (inactive) | 89.1% | -0.0874 (active) | 1e-05 (inactive) | 0.00713 (inactive) | 5.63% (inactive) | -13.9% (inactive)
Cc1ccc(Nc2cc(-n3nc(C)cc3C)ncn2)cc1 | 378 | 5.2% (inactive) | -9.7% (inactive) | 99.7% | -14.1% (inactive) | 101% | -0.442 (inactive) | -3.4e-05 (inactive) | 0.00717 (inactive) | -0.371% (inactive) | -15.8% (inactive)
COc1nc(Oc2ccc(=O)n(C)n2)nc(N(C)C)n1 | 420 | 1% (inactive) | -5.2% (inactive) | 116% | -52.1% (inactive) | 110% | -0.357 (inactive) | -1.9e-05 (inactive) | 0.00579 (inactive) | 6.15% (inactive) | 12% (inactive)
CC1CCCCC1NC(=O)Cn1ncc2ccccc21 (centres undefined) | 827 | -6.9% (inactive) | 10.9% (inactive) | 94% | -81.1% (inactive) | 123% | -0.555 (inactive) | -4.8e-05 (inactive) | 0.00699 (inactive) | 11.9% (inactive) | 34.8% (inactive)
COc1ccc(-c2nc(C)c(C(C)=O)n2O)cc1OC | 385 | 2.7% (inactive) | 3.6% (inactive) | 102% | -127% (inactive) | 106% | -0.355 (inactive) | -2.6e-05 (inactive) | 0.00569 (inactive) | -2.76% (inactive) | 10.1% (inactive)
COc1cccc(C2CC(c3ccccc3)n3ncnc3N2)c1 (centres undefined) | 564 | 4.1% (inactive) | -12% (inactive) | 90.7% | 17.4% (inactive) | 82% | -0.6 (inactive) | -2.8e-05 (inactive) | 0.00718 (inactive) | 5.93% (inactive) | 33.2% (inactive)
